Results from PubChem BioAssay AID2280 (The Scripps Research Institute Molecular Screening Center, 2010).
In all, about 320,000 compounds went through this assay and about 1,400 (0.44%) were called active. The sample holds actives, similar compounds and a random draw of the others, so the mix is not that of the screen. A number with no mark means an inactive call.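 The calls were made as follows: active = percent inhibition above a per-plate cutoff, the plate mean of test compounds plus 3 SD (cut at about 30% in these data); inactive = the rest.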

biological target: Female germline-specific tumor suppressor gld-1 (Caenorhabditis elegans) (UniProt Q17339); test: small molecules blocking C. elegans GLD-1 RNA recognition – biochemical, fluorescence polarization, primary screen (AID 2280); conditions: purified GLD-1 + fluorescein TGE RNA, at 5.96 µM, hits give high values;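 also: 0% = DMSO wells with GLD-1 and probe and 100% = wells lacking GLD-1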
Sequence (Q17339 whole entry, looked up): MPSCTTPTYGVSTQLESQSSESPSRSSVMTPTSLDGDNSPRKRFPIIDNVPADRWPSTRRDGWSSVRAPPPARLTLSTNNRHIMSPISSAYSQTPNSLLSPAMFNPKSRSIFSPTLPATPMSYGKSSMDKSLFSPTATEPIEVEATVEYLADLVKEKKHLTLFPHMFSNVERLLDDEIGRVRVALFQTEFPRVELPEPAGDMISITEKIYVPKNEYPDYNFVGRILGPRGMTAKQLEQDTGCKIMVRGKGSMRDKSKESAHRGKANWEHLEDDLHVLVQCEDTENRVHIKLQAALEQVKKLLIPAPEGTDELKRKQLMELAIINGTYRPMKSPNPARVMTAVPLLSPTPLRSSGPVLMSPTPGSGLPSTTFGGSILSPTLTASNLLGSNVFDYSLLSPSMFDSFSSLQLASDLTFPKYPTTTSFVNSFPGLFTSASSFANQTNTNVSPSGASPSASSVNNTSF

SMILES | inhibition
COC(=O)CCCC1=CC2=C(c3ccccc3)C(=O)C(C)(OC(=O)C3CCCC3)C(=O)C2=CN1c1ccc(OC)cc1 (centres undefined) | 7.24%
CCC(=NC1CC(C)(C)NC(C)(C)C1)C1=C(O)CC(C)(C)CC1=O | 0.57%
O=C(OCC1OC(Oc2ccc(O)cc2)C(O)C(O)C1O)c1ccccc1 (centres undefined) | 2.13%
Cc1ccc(C)c(S(=O)(=O)N2CCN(C(=O)Nc3ccccc3)CC2)c1 | 34.2% (active)
COc1ncnc2c1N=C1CC(C)(C)CC(N)=C1S2 | 112% (active)
COc1cc(C(=O)NCc2ccc3c(c2)cc(C)n3C)cc(OC)c1OC | 34.8% (active)
Cc1ccc(NC(=O)C(=O)NCc2ccc(/C=N/NC(=O)c3c(C)nc4cc(C)ccn34)o2)cc1 | 1.79%
O=[N+]([O-])c1ccc(F)cc1Oc1nc(-c2cccnc2)nc2ccccc12 | -1.37%
CCCCCCCCc1c(O)nc(-n2[nH]c(C)c(CCO)c2=O)[nH]c1=O | 3.56%
COc1ccccc1CNS(=O)(=O)CC12CCC(CC1=O)C2(C)C (centres undefined) | -1.89%
C/C(=N\NC(=O)c1ccoc1C)c1ccccc1O | 2.44%
CC(C)n1cnc2c(NCc3ccccc3)cc(OCC3CCN(C)CC3)cc21 | -21.3%
CCC(C)[C@@H](C(=O)N1CCNCC1)n1cc(CCCCN)nn1 (some centres undefined) | 3.86%
CCOc1cc(/C=C2/C(=N)N3OC(C)=CC3=NC2=O)ccc1OC | -3.88%
COc1ccc(C)cc1NC(=S)Nc1ccccc1SC | -6.51%
Cc1cc2ccccc2n1CCC(=O)O | 50.2% (active)
Cc1ccc(CNC(=O)c2ccc3c(c2)S(=O)(=O)c2ccccc2C3=O)cc1 | -2.48%
Cc1cccc(N=Nc2c(O)[nH]c3ccc(F)cc23)c1 | 67.5% (active)
CCOC(=O)c1cccc(NC(=O)CN2C(=O)C3CC=CCC3C2=O)c1 (centres undefined) | 4.12%
CC(=O)c1c(C)[nH]c(C(=O)CN2C(=O)NC(C)(C)C2=O)c1C | 1.35%
CC1(C)Cc2c(C#N)c(SCc3nc4ccccc4[nH]3)nc(N3CCOCC3)c2CO1 | -7.37%
COc1cc(C(=O)NCc2cc3cc(Cl)ccc3n2C)cc(OC)c1OC | -2.07%
Brc1ccc(C2=CC(c3ccco3)n3ncnc3N2)cc1 (centres undefined) | 158% (active)

SMILES | inhibition
Cc1ccc(Cn2nnc3c(=O)[nH]c(C4CCN(S(=O)(=O)/C=C/c5ccccc5)CC4)nc32)cc1 | 1.59%
O=C(c1cc(COc2ccc(F)cc2F)on1)N1CCOCC1 | -0.95%
CCOC(=O)N1CCN(Cc2nnc(-c3ccccc3Cl)o2)CC1 | -10.5%
COc1ccc(C)cc1S(=O)(=O)N1CCN(S(=O)(=O)c2cc(C(=O)O)ccc2C)CC1 | -3.62%
CCSc1nc2sc3c(c2c(=O)[nH]1)CC(C)(C)OC3 | -5.06%
COC(=O)c1ccc(SCc2ccccc2)nc1 | -5.64%
COCCN(C(=O)c1ccccc1F)c1c(N)n(Cc2ccccc2)c(=O)[nH]c1=O | 1.28%
N#C[C@]1(S(=O)(=O)c2ccccc2)C[C@@H]2ON=C(c3cccc(Br)c3)[C@@H]2C1 | -1.68%
O=C1c2ccccc2C(=O)c2c1cccc2N1CCN(CCO)CC1 | 48.6% (active)
CN(c1ccccc1)S(=O)(=O)c1ccc2[nH]c(=O)[nH]c2c1 | -0.63%
Cc1cnc(CN(C)C(=O)CC2C(=O)NCCN2Cc2cccc(F)c2F)[nH]1 (centres undefined) | 9.56%
Cc1ccc(CNC(=O)CC(NC(=O)c2ccccc2)c2ccccc2)cc1 (centres undefined) | 6.67%
O=c1cc(CO)oc(C(Nc2cccc([N+](=O)[O-])c2)c2ccccn2)c1O (centres undefined) | 25.3%
COc1ccc(Nc2cc(Cl)ccc2C(=O)O)cn1 | 66.1% (active)
O=C(NCCc1ccccc1)C1CCN(S(=O)(=O)c2ccc(Br)s2)CC1 | 4.67%
Cc1ccccc1Nc1nc(N)nc(CSc2ccccc2)n1 | 6.58%
COc1cc(/C=C2\Oc3ccc(C#Cc4ccc(O)cc4)cc3C2=O)cc(OC)c1 | -7.59%
CCCCn1ccnc1C(=O)c1cccc(S(=O)(=O)N2c3ccccc3CC2C)c1 (centres undefined) | 0.24%
CCCOc1ccc(N2C(=O)CC(N(CCc3ccc(S(N)(=O)=O)cc3)C(C)=O)C2=O)cc1 (centres undefined) | -1.23%
Cc1cc(=O)oc2cc(OCC3CC(c4ccccc4Cl)=NO3)ccc12 (centres undefined) | 4.3%
O=C(c1ccc(F)c(S(=O)(=O)N2CCOCC2)c1)N(CCc1ccccc1)Cc1ccccc1 | 18.5%
N[C@@H](Cc1ccccc1)C(=O)N1CCOCC1 | 10.2%
O=C(NCc1cccs1)C(=O)NCC1OCCCN1S(=O)(=O)c1ccc(F)cc1 (centres undefined) | 1.56%

SMILES | inhibition
CCCN(CC(=O)Nc1ccccc1OC)C(=O)CCC(=O)c1ccc(F)cc1 | 54.8% (active)
CCCn1c(O)c(CN2CCCC(C)C2)c(C)c(C#N)c1=O (centres undefined) | 41.2% (active)
CCN(C[C@H]1N[C@@](CC)(C(=O)OC)[C@H]2C(=O)N(C)C(=O)[C@@H]12)C(=O)Nc1ccc(F)cc1 | 1.26%
COc1ccc(OCCCn2cccc2/C=C2/C(=N)N3OC(C)=CC3=NC2=O)cc1 | 3.29%
COc1ccc(NS(=O)(=O)c2ccc(F)cc2F)cn1 | -1.42%
CSCCNC(=O)c1ccc2nc(Cc3ccccc3F)oc2c1 | -1.35%
Cc1ccc(C)c(OCCC(=O)OCC(=O)N2CCN(c3ccccc3)CC2)c1 | -2.09%
O=C(NCCSCc1ccccc1)c1ccc(Cl)c(S(=O)(=O)N2CCOCC2)c1 | 7.47%
CC(NC(=O)CSc1nc2c(cc1C#N)CN(C)CC2)c1ccccc1 (centres undefined) | 35.9% (active)
CCOC(=O)C(C)n1cnc2c(nnn2-c2ccc(F)cc2)c1=O (centres undefined) | 2.21%
Cn1nc(-c2ccccc2)c(CSc2cccc(Cl)c2)c1Cl | 3.82%
O=C(COC(=O)[C@H](Cc1ccccc1)NC(=O)c1cccs1)Nc1cc(F)ccc1F | 8.92%
Cc1sc2ncnc(SCC(=O)Nc3ccc(CN4CCCC4)cc3)c2c1C | -0.9%
O=C(NCCN1CCOCC1)[C@H](Cc1ccccc1)N1C(=O)c2ccccc2C1=O | 5.89%
COc1cccc2cc(C(C)N(CCCN3CCOCC3)C(=O)Nc3ccc(Cl)cc3)oc12 (centres undefined) | 2.92%
O=C(COC(=O)Cn1cnc2ccccc21)Nc1cccc2c1C(=O)c1ccccc1C2=O | 78.6% (active)
O=c1cc(CO)oc(C(Nc2cccc(C(F)(F)F)c2)c2ccccn2)c1O (centres undefined) | 75.6% (active)
CCOC(=O)C1CCN(C(=O)CC2C(=O)N(Cc3ccccc3)C(C)c3nc4ccccc4n32)CC1 (centres undefined) | 3.57%
Cc1ccc(-c2nnc(Nc3ccc(C(=O)N(C)C)cc3)c3ccccc23)cc1S(N)(=O)=O | 6.66%
COC(=O)c1sccc1NN1C(=O)c2ccccc2C1=O | 4.27%
COc1ccccc1C1CCN(c2ccc([N+](=O)[O-])cn2)CC1 | 3.13%
COc1ccc(CCN2C(=O)CC(N3CCC(C(N)=O)CC3)C2=O)cc1OC (centres undefined) | 1.78%
CC(C)OC(=O)C(C#N)c1nc2ccccc2nc1N1CCN(Cc2ccccc2)CC1 (centres undefined) | 6.85%

SMILES | inhibition
O=C1NC[C@@H](c2ccccc2)OC(=O)[C@H](Cc2ccc(F)cc2)CC/C=C/C[C@H]1CC(=O)N(CCO)Cc1ccccc1 | 3.17%
CCOCC(=O)NCc1ccc2c(c1)cc(C)n2C | 25.6%
CC(C)n1cnc2c(NCc3ccccc3)cc(N[C@@H](CO)Cc3ccccc3)cc21 | 43.8% (active)
NNC(=O)c1oc2nc(-c3ccccc3)cc(-c3ccco3)c2c1N | -23.7%
COc1ccc(C(C(=O)NC(C)(C)C)N(Cc2ccc(F)cc2)C(=O)CCC(=O)Nc2cc(C)on2)cc1 (centres undefined) | 3.47%
O=C1CN(C(=O)COC(=O)c2cnc(Cl)c(Cl)c2)c2ccccc2N1 | 6.14%
CSc1cccc(NC(=O)CN2C(=O)COc3ccc(S(=O)(=O)N4CCOCC4)cc32)c1 | -0.09%
CC(Sc1nnc(-c2cccs2)n1C1CC1)C(=O)NCC1CCCO1 (centres undefined) | -1.09%
CCOC(=O)C(Cc1ccccc1)NC(=O)CCC(=O)c1ccc(OC)cc1 (centres undefined) | 2.6%
O=C1c2cccc(OCC(=O)N3N=C(c4cccs4)CC3c3ccc(F)cc3)c2CCN1Cc1ccccc1 (centres undefined) | -0.98%
COc1ccc2[nH]c(C)c(CCN(Cc3cccs3)C(=S)Nc3ccccc3OC)c2c1 | 50% (active)
COc1ccccc1CNC(=O)c1ccc(Cl)c(S(=O)(=O)N2CCCC2)c1 | 0.54%
COCCOC(=O)c1sc(=S)n(CCOC)c1N | 65.8% (active)
COc1ccc(Cc2nnc(N/N=C/c3ccccc3O)[nH]c2=O)cc1OC | 2.1%
Cc1c(CN2CCCCC2)c(O)n(CCO)c(=O)c1C#N | 7.69%
O=S(=O)([N-]c1nc2ccccc2nc1-[n+]1ccc(Cc2ccccc2)cc1)c1ccc(Br)s1 | 94.1% (active)
Cc1cc(NC(=O)CSc2nc3c(cc2C#N)CCCCC3)no1 | 6.13%
CC[N+](C)(CC)CCC[n+]1c(-c2ccccc2)c2cc(N)ccc2c2ccc(N)cc21 | 62.4% (active)
Cc1nn(Cc2ccccc2)c(C)c1CNC(=O)c1ccc(F)c(S(=O)(=O)N2CCOCC2)c1 | 103% (active)
CCN(CC(=O)Nc1ccccc1OC)C(=O)Cn1cnc2ccccc2c1=O | 4.15%
